# According to PubChem BioAssay (NCATS):
# Inconclusive results are not listed. Entries that show only a call come without a potency. Calls of active or inactive are those of the source. Calls come from the whole dose curve; as a rule, active = well fitted curve in the direction sought with a large enough effect; inconclusive = small, poorly fitted or top-dose-only effect, or another doubt; inactive = no such curve, though single readings can be large; an effect the other way counts as inactive or inconclusive.
# How the values were obtained:
# [1] = MultiTox-Fluor Cytotoxicity Assay - LYMP1-003 - Live Cells (AID 962);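 note: cells exposed to compound for 16 hours at 37 °C; cytotoxic hits lower the live-cell protease signal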
# In short: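 LYMP1-003 lymphoblastoid cells, 2500/well in complete medium, treated 16 h at 37 C; live-cell protease cleavage of GF-AFC read by fluorescence (Ex/Em 405/510) after 60 min reagent; AC50 from Hill fits of concentration-response.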
# [2] = Cell Viability - LYMP1-003 - Assay at 24 hr (AID 963); note: potency is the fitted concentration of half-maximal effect
# In short: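 Human lymphoblastoid LYMP1-003 cells, 2500/well, treated 24 h at 37 C in complete medium. Viability read as intracellular ATP by CellTiter-Glo luminescence after 30 min at room temperature; AC50 from Hill-equation fits of qHTS concentration-response.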
# [3] = Cell Viability - LYMP1-003 - Assay at 40 hr (AID 964); note: nearly all actives have a fitted effect of over 60% in size; note: potency is the fitted concentration of half-maximal effect
# In short: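 LYMP1-003 human lymphoblastoid cells, 2500/well, preincubated 5 h at 37 C, then treated with compound for 40 h at 37 C. Intracellular ATP read by CellTiter-Glo luminescence after 30 min at room temperature; AC50 from Hill-equation fits.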
# [4] = Cell Viability - LYMP2-003 (AID 965);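 note: cells exposed to compounds for 24 h before reading; nearly all actives have a fitted effect of over 50% in size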; note: potency is the fitted concentration of half-maximal effect
# In short: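 CellTiter-Glo luminescence (cellular ATP) after 24 h compound exposure at 37 C in complete medium; 2500 cells/well, 5 h settling beforehand. Concentration-response fitted to standard Hill equation for AC50. Tetraoctylammonium bromide served as positive control.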
# [5] = Cell Viability - LYMP2-004 (AID 966); note: nearly all actives have a fitted effect of over 65% in size; note: potency is the fitted concentration of half-maximal effect
# In short: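 Lymphoblastoid LYMP2-004 cells, 2500 per well, were preincubated for 5 hr and then treated with compound for 24 h at 37 C in complete medium. Viability was read as cellular ATP by CellTiter-Glo luminescence, and AC50 values were taken from Hill fits to concentration-response data.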
# [6] = Cell Viability - LYMP2-009 (AID 968); note: nearly all actives have a fitted effect of over 55% in size; note: potency is the fitted concentration of half-maximal effect
# [7] = Cell Viability - LYMP2-011 (AID 969); note: nearly all actives have a fitted effect of over 60% in size; note: potency is the fitted concentration of half-maximal effect
# In short: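 2500 cells/well in complete medium, compound-treated 24 h at 37 C. Viability read as intracellular ATP by CellTiter-Glo luminescence after 30 min at room temperature. AC50 from Hill fits of qHTS concentration-response data.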
# [8] = Cell Viability - LYMP2-013 (AID 970); note: nearly all actives have a fitted effect of over 55% in size; note: potency is the fitted concentration of half-maximal effect
# In short: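 Human lymphoblastoid LYMP2-013 cells, 2500/well, treated 24 h at 37 C in complete medium; viability as intracellular ATP by CellTiter-Glo luminescence after 30 min. AC50 from Hill fits of qHTS concentration-response.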
# [9] = Cell Viability - LYMP2-015 (AID 971); note: nearly all actives have a fitted effect of over 55% in size; note: potency is the fitted concentration of half-maximal effect
# In short: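 LYMP2-015 human lymphoblastoid cells (2500/well) in complete medium, compound-treated 24 h at 37 C; viability read as cellular ATP by CellTiter-Glo luminescence after 30 min at room temperature. AC50 from Hill-equation fits of qHTS concentration-response data.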
# [10] = Cell Viability - LYMP2-017 (AID 972); note: nearly all actives have a fitted effect of over 55% in size; note: potency is the fitted concentration of half-maximal effect
# In short: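 LYMP2-017 human lymphoblastoid cells (2500/well) settled 5 hr at 37 C, then exposed to compound 24 hr at 37 C in complete medium. Viability taken as intracellular ATP by CellTiter-Glo luminescence after 30 min at RT; AC50 from Hill fits.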
# [11] = Cell Viability - LYMP2-019 (AID 973); note: nearly all actives have a fitted effect of over 55% in size; note: potency is the fitted concentration of half-maximal effect
# In short: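 Human lymphoblastoid LYMP2-019 cells (2500/well) preincubated 5 h at 37 C, then treated 24 h at 37 C in complete medium. Viability by CellTiter-Glo ATP luminescence after 30 min at room temperature; AC50 from Hill fits.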
# [12] = Cell Viability - LYMP2-021 (AID 974); note: potency is the fitted concentration of half-maximal effect
# In short: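 Human lymphoblastoid LYMP2-021 cells, 2500/well in complete medium, treated 24 hours at 37 C. Intracellular ATP by CellTiter-Glo luminescence (30 min, RT); AC50 from Hill fits of concentration-response.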
# [13] = Cell Viability - LYMP2-023 (AID 975); note: nearly all actives have a fitted effect of over 55% in size; note: potency is the fitted concentration of half-maximal effect
# In short: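 LYMP2-023 human lymphoblastoid cells, 2500/well, preincubated 5 hr at 37 C, then compound-treated 24 hr at 37 C in complete medium. CellTiter-Glo luminescence (ATP) after 30 min at room temperature; AC50 from Hill-equation fits; tetraoctylammonium bromide positive control.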
# [14] = Cell Viability - LYMP2-002 (AID 977); note: potency is the fitted concentration of half-maximal effect
# In short: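 Luminescent ATP readout (CellTiter-Glo, 30 min room temperature) after 24 h compound exposure at 37 C of a human lymphoblastoid line, 2500 cells/well. AC50 values derived by standard Hill fitting of qHTS concentration-response data.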
# [15] = Cell Viability - LYMP2-006 (AID 978); note: nearly all actives have a fitted effect of over 60% in size; note: potency is the fitted concentration of half-maximal effect
# In short: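 qHTS, 1536-well; 2500 cells/well, 5 hr 37 C; cpd 24 hr 37 C; CellTiter-Glo 30 min RT; luminescence. Tetraoctylammonium bromide pos. ctrl. AC50 via Hill eqn.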
# [16] = Cell Viability - LYMP2-008 (AID 980); note: nearly all actives have a fitted effect of over 60% in size; note: potency is the fitted concentration of half-maximal effect
# In short: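 LYMP2-008 lymphoblastoid cells (2500/well) plated 5 h, then treated 24 h at 37 C in complete medium. Viability read as intracellular ATP by CellTiter-Glo luminescence after 30 min at room temperature; AC50 from Hill fits.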
# [17] = Cell Viability - LYMP2-012 (AID 982); note: potency is the fitted concentration of half-maximal effect
# [18] = Cell Viability - LYMP2-016 (AID 984); note: nearly all actives have a fitted effect of over 55% in size; note: potency is the fitted concentration of half-maximal effect
# In short: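 qHTS, 1536-well: 2500 LYMP2-016 cells/well, 5 hr 37 C, compound added, 24 hr 37 C, CellTiter-Glo 30 min RT, luminescence. Tetraoctylammonium bromide positive control. AC50 via Hill fit.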
# [19] = Cell Viability - LYMP2-005 (AID 967); note: series mostly up to about 92 µM
# In short: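 Steps: seed 2500 LYMP2-005 cells/well, incubate 5 h at 37 C, add compound, incubate 24 h at 37 C, add CellTiter-Glo, wait 30 min at RT, read luminescence. Concentration-response data fitted to Hill equation for AC50.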
# [20] = Cell Viability - LYMP2-014 (AID 983); note: series mostly up to about 92 µM; nearly all actives have a fitted effect of over 50% in size
# In short: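 LYMP2-014 human lymphoblastoid cells, 2500/well, treated 24 h at 37 C in complete medium; viability by CellTiter-Glo ATP luminescence after 30 min at room temperature. AC50 from Hill fits of qHTS concentration-response; tetraoctylammonium bromide positive control.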
SMILES,Potency [1],Potency [2],Potency [3],Potency [4],Potency [5],Potency [6],Potency [7],Potency [8],Potency [9],Potency [10],Potency [11],Potency [12],Potency [13],Potency [14],Potency [15],Potency [16],Potency [17],Potency [18],Potency [19],Potency [20]
COc1cc(/C=C/C(=O)CC(=O)/C=C/c2ccc(O)c(OC)c2)ccc1O,inactive,50.1 µM (active),39.8 µM (active),31.6 µM (active),31.6 µM (active),25.1 µM (active),31.6 µM (active),50.1 µM (active),50.1 µM (active),39.8 µM (active),39.8 µM (active),50.1 µM (active),50.1 µM (active),39.8 µM (active),25.1 µM (active),25.1 µM (active),31.6 µM (active),39.8 µM (active),–,–
c1ccc2sc(SSc3nc4ccccc4s3)nc2c1,inactive,inactive,inactive,inactive,inactive,inactive,inactive,inactive,inactive,inactive,inactive,inactive,inactive,inactive,inactive,inactive,inactive,inactive,inactive,inactive
COc1cc(CNC(=O)CCCC/C=C/C(C)C)ccc1O,inactive,inactive,–,inactive,inactive,inactive,inactive,inactive,inactive,inactive,inactive,inactive,inactive,inactive,inactive,inactive,inactive,inactive,inactive,inactive
Nc1nc2ccc([N+](=O)[O-])cc2s1,inactive,inactive,inactive,inactive,inactive,inactive,inactive,inactive,inactive,inactive,inactive,inactive,inactive,inactive,inactive,inactive,inactive,inactive,–,inactive
Nc1ccc(O)c([N+](=O)[O-])c1,inactive,inactive,–,inactive,inactive,inactive,inactive,inactive,–,inactive,–,inactive,inactive,inactive,inactive,inactive,inactive,inactive,inactive,inactive
CC1(C)S[C@@H]2[C@H](NC(=O)[C@H](N)c3ccccc3)C(=O)N2[C@H]1C(=O)O,inactive,inactive,inactive,inactive,inactive,inactive,inactive,inactive,inactive,inactive,inactive,inactive,inactive,inactive,inactive,inactive,inactive,inactive,inactive,inactive
Oc1ccccc1O,–,–,–,inactive,–,–,–,–,–,inactive,inactive,–,inactive,–,–,inactive,–,inactive,–,–
NCCO,inactive,inactive,inactive,inactive,inactive,inactive,inactive,inactive,inactive,inactive,inactive,inactive,inactive,inactive,inactive,inactive,inactive,inactive,inactive,inactive
O=C(O)c1cc(O)c(O)c(O)c1,inactive,inactive,–,–,–,inactive,inactive,inactive,inactive,inactive,inactive,inactive,inactive,inactive,inactive,inactive,inactive,inactive,inactive,inactive
CCCOC(=O)c1ccc(O)cc1,inactive,inactive,inactive,inactive,inactive,inactive,inactive,inactive,inactive,inactive,inactive,inactive,inactive,inactive,inactive,inactive,inactive,inactive,inactive,inactive
CC(C)NCC(O)COc1cccc2ccccc12 (stereo not given),inactive,inactive,inactive,inactive,inactive,–,inactive,inactive,inactive,inactive,inactive,inactive,inactive,inactive,inactive,inactive,inactive,inactive,inactive,inactive
O=c1cc(-c2ccccc2)oc2ccccc12,inactive,inactive,inactive,inactive,inactive,inactive,inactive,inactive,inactive,inactive,inactive,inactive,inactive,inactive,inactive,inactive,inactive,inactive,inactive,inactive
